Experimental data: the supplement of paper PMC6089552
The whole screen tested about 3,200 compounds, of which about 300 (9.4%) showed activity. This excerpt belongs to a sample that is enriched for actives.

Test system: A673/TR/shEF
Test: cell viability (LOESS-normalised, relative to median of negative controls) (log2 ratio); higher = more viable cells (less compound effect), active = hit call of the paper (over 3 MAD below the median)
Conditions: treatment time: 72 h
Procedure, shortened: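 Viability of A673/TR/shEF Ewing sarcoma cells was determined by CellTiter-Glo luminescence. The cells, at 1,500 per well in 384-well plates, were grown with or without doxycycline from 24 h before compound addition to switch on EWS-FLI1 shRNA knockdown, then exposed for three days to library compounds at two or more concentrations or to DMSO controls. Signals were LOESS-corrected plate by plate, normalised to the negative-control median and log2-transformed.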

[1] = 0.25 µM, library screen: screen1, EWS-FLI1 expression: high (no doxycycline)
[2] = 0.25 µM, library screen: screen1, EWS-FLI1 expression: low (doxycycline-induced shRNA knockdown)
[3] = 2.5 µM, library screen: screen1, EWS-FLI1 expression: high (no doxycycline)
[4] = 2.5 µM, library screen: screen1, EWS-FLI1 expression: low (doxycycline-induced shRNA knockdown)
[5] = 0.025 µM, library screen: screen1, EWS-FLI1 expression: high (no doxycycline)
[6] = 0.025 µM, library screen: screen1, EWS-FLI1 expression: low (doxycycline-induced shRNA knockdown)
[7] = 25 µM, library screen: screen1, EWS-FLI1 expression: high (no doxycycline)
[8] = 25 µM, library screen: screen1, EWS-FLI1 expression: low (doxycycline-induced shRNA knockdown)

Measured: cell viability (log2)

CC1(C)C(=O)C=C[C@]2(C)C3CC[C@@]4(C)[C@H](c5ccoc5)OC(=O)[C@H]5O[C@]54[C@]3(C)C(=O)C[C@@H]12 (stereo partly specified)
inactive: [1] 0.0539 | [2] 0.0813 | [3] 0.0765 | [4] 0.119

NC[C@@H]1O[C@H](O[C@H]2[C@@H](O)[C@H](O[C@@H]3[C@@H](O)[C@H](N)C[C@H](N)[C@H]3O[C@H]3O[C@H](CO)[C@@H](O)C[C@H]3N)O[C@@H]2CO)[C@H](N)[C@@H](O)[C@@H]1O[C@H]1O[C@H](CO)[C@@H](O)[C@H](O)[C@@H]1O
inactive: [1] 0.156 | [2] 0.0397 | [3] 0.0315 | [4] 0.0591

Nn1c(SCC(=O)c2ccc(Cl)cc2)nc2ccccc2c1=O
inactive: [1] 0.102 | [2] 0.0418 | [3] 0.24 | [4] 0.000811

CC1(C)Oc2ccc3ccc(=O)oc3c2C[C@H]1O
inactive: [1] 0.0366 | [2] -0.00203 | [3] 0.0909 | [4] 0.0204

Cc1ccc(NC(=O)c2cccc(N(C)C)c2)cc1NC(=O)c1ccc(O)cc1
inactive: [5] 0.191 | [6] -0.0357 | [2] 0.139 | [4] 0.168 | [8] 0.196
0.277: [1]
active: [3] -0.147 | [7] -0.322

CC(=O)Nc1cccc(O)c1
inactive: [1] 0.142 | [2] 0.0568 | [3] 0.211 | [4] -0.0215

Cc1nc(-c2ccc(NC(=O)c3ccccc3)cc2)cs1
inactive: [1] 0.118 | [2] 0.115 | [3] 0.0995 | [4] 0.089

Cc1cc(=O)oc2cc(O)c(O)cc12
inactive: [1] -0.0238 | [2] 0.0536 | [3] 0.00784 | [4] 0.0751

Cc1cc(=O)oc2cc(O)ccc12
inactive: [1] 0.129 | [2] 0.0733 | [3] 0.103 | [4] -0.0344

Cc1cc(=O)oc2c(O)c(O)ccc12
inactive: [2] -0.0218 | [3] 0.0459 | [4] 0.107
active: [1] -0.0965

N#CC1=C(N)Oc2cc(N)ccc2C1c1ccc(OCc2ccccc2)cc1 (stereo unspecified)
inactive: [1] 0.04 | [2] 0.0479 | [3] 0.099 | [4] 0.204

CC(C)C[C@H](N)CSSC[C@@H](N)CC(C)C
inactive: 0.25 µM, library screen: screen2, EWS-FLI1 expression: high (no doxycycline) 0.107 | 0.25 µM, library screen: screen2, EWS-FLI1 expression: low (doxycycline-induced shRNA knockdown) 0.1 | 2.5 µM, library screen: screen2, EWS-FLI1 expression: high (no doxycycline) 0.104 | 2.5 µM, library screen: screen2, EWS-FLI1 expression: low (doxycycline-induced shRNA knockdown) 0.0902

CCCCOCCOC(=O)CCCOc1ccc(Cl)cc1Cl
inactive: [1] 0.0256 | [2] 0.038 | [3] 0.0946 | [4] 0.127

CN(C)CCCn1cc(C2=C(c3c[nH]c4ccccc34)C(=O)NC2=O)c2ccccc21
0.291: [4]
active: [3] -0.136 | [7] -0.422
inactive: [5] 0.176 | [6] 0.147 | [1] 0.197 | [2] 0.193 | [8] 0.0609

Cn1cc(C2=C(c3cn(CCCSC(=N)N)c4ccccc34)C(=O)NC2=O)c2ccccc21
active: [3] -1.27 | [4] -0.615 | [7] -4.25 | [8] -2.05
inactive: [5] 0.0502 | [6] 0.0613 | [1] -0.0731 | [2] 0.0259

Cn1cc(C2=C(c3ccc(Cl)cc3Cl)C(=O)NC2=O)c2ccccc21
inactive: 0.103 µM, library screen: screen3, EWS-FLI1 expression: high (no doxycycline) 0.039 | 0.103 µM, library screen: screen3, EWS-FLI1 expression: low (doxycycline-induced shRNA knockdown) 0.0193 | 0.308 µM, library screen: screen3, EWS-FLI1 expression: high (no doxycycline) 0.0253 | 0.308 µM, library screen: screen3, EWS-FLI1 expression: low (doxycycline-induced shRNA knockdown) 0.0244 | 0.926 µM, library screen: screen3, EWS-FLI1 expression: high (no doxycycline) 0.0632 | 0.926 µM, library screen: screen3, EWS-FLI1 expression: low (doxycycline-induced shRNA knockdown) 0.00111 | 2.8 µM, library screen: screen3, EWS-FLI1 expression: high (no doxycycline) 0.0516 | 2.8 µM, library screen: screen3, EWS-FLI1 expression: low (doxycycline-induced shRNA knockdown) -0.00589 | 8.3 µM, library screen: screen3, EWS-FLI1 expression: high (no doxycycline) 0.0741 | 8.3 µM, library screen: screen3, EWS-FLI1 expression: low (doxycycline-induced shRNA knockdown) 0.0603 | 25 µM, library screen: screen3, EWS-FLI1 expression: high (no doxycycline) 0.04 | 25 µM, library screen: screen3, EWS-FLI1 expression: low (doxycycline-induced shRNA knockdown) 0.0754

O=C(Nc1c(-c2ccccc2)nc2ccc(Cl)cn12)c1ccc(F)cc1
inactive: [1] 0.0947 | [2] 0.0794 | [3] 0.184 | [4] -0.0685

NCC1OC(OC2C(N)CC(N)C(OC3OC(CO)C(O)C(N)C3O)C2O)C(O)C(O)C1O (stereo unspecified)
inactive: [1] 0.121 | [2] -0.0254 | [3] 0.206 | [4] 0.0929

COC(=O)c1c(C)c2c(c(C)c1OC(C)=O)OC(=O)c1c(C)c(Cl)c(O)c(Cl)c1O2
inactive: [1] 0.0664 | [2] 0.0141 | [3] 0.0918 | [4] 0.03

C[C@@H]1[C@H]2[C@H](O[C@@H]3O[C@H](CO)[C@@H](O)[C@H](O)[C@H]3O)OC=C(C(=O)O)[C@H]2C[C@@H]1O
inactive: [1] 0.0698 | [2] 0.0626 | [3] 0.106 | [4] -0.0365

COc1c(O)cc(O)cc1O
inactive: [1] 0.0746 | [2] 0.0275 | [3] 0.127 | [4] 0.0739

COCc1cc(O)c(O)c(O)c1-c1c(COC)cc(O)c(O)c1O
active: [7] -4.25 | [8] -2.42
inactive: [5] 0.13 | [6] 0.0379 | [1] 0.161 | [2] -0.00717 | [3] -0.00977 | [4] 0.159

COc1cc(O)c(C)c(O)c1
inactive: [1] 0.0455 | [2] 0.156 | [3] 0.0996 | [4] 0.176
